These results are taken from PubChem BioAssay (NCATS).

Assay [1] has as its target DNA repair nuclease/redox regulator APEX1 (Homo sapiens) (UniProt P27695). As to the kind of experiment: qHTS Validation Assay for Inhibitors of the Human Apurinic/apyrimidinic Endonuclease 1 (APE1) (AID 1705;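 also: TAMRA fluorescence gain over two minutes as APE1 cuts a quenched THF abasic duplex; % is scaled to controls: 0 for no effect and ±100 for the full control effect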). The settings on record: purified APE1 endonuclease activity, fluorescence, titration; series mostly up to 57.1 µM. Summed up: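 Activity read as rising fluorescence (598 nm emission, 525 nm excitation) from incision of a TAMRA/BHQ-2 duplex carrying a THF abasic site (50 nM). Compound and enzyme sat 15 min at RT before substrate start; signal change between first and third 60-s reads.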
A general note: qHTS replaces the single test concentration by a dilution series.

A short description of assay [2]: Counterscreen for APE1 Inhibitors: Fluorescent Dye Displacement Validation Assay (AID 1707).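 Also: plate controls were ThO with dsDNA and no compound for no effect and ThO without dsDNA for full effect.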 To be noted: fluorescent dye displacement from DNA; series mostly up to 57.1 µM. Summed up:
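ThO 250 nM + dsDNA 50 nM (THF abasic site, 5'-TAMRA), Tris-HCl pH7.5/50mM NaCl/2 mM MgCl2/0.01% Tween-20; compounds pin-transferred; ex 480/em 540 nm endpoint. Neutral = no compound; no-DNA ThO wells = negative control.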
Background: A counterscreen serves to expose hits that act by an unwanted route or on another target.

Assay [3] in a line: Validation screen for inhibitors of Lassa infection (AID 463096; calls by dose curve; also: potency is read from the fitted curve at half-maximal effect). The settings on record: Lassa virus infection, cell-based; series mostly up to 46.1 µM.
For assay [4], the target named is M-phase phosphoprotein 8 (Homo sapiens) (UniProt Q99549). Nature of the assay: qHTS Validation Assay for Inhibitors for MPP8 Chromodomain Interactions with Methylated Histone Tails (AID 488949). Also: nearly all actives have a fitted effect of over 55% in size. Also: potency is read from the fitted curve at half-maximal effect. The settings on record: AlphaScreen MPP8 binding to H3K9me3 peptide; series mostly up to 114 µM. Summed up: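 AlphaScreen proximity signal from streptavidin donor and Ni-chelate acceptor beads (10 ug/mL each) reported binding of MPP8 to trimethyl-K9 H3(1-18) peptide, both at 50 nM. The complex formed 30 min before a 30 min compound exposure at room temperature, in PBS pH 7.4.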

The target of assay [5] is Transient receptor potential cation channel subfamily V member 1 (Homo sapiens) (UniProt Q8NER1). As to the kind of experiment: HTS Assay for Compounds that Act as Enhancers of the Vanilloid Receptor 1 (AID 488979). Also: 0% is about no effect. To be noted: TRPV1-expressing cells, enhancer of channel activity; series mostly up to 41.7 µM. Summed up:
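Calcium influx kinetics via Fluo-8 (480/520 nm) in TRPV1-expressing cells, 2000/well cultured overnight at 35.5C. Compound-alone read 3 min (agonist phase), followed by EC20 capsaicin challenge for 2 min (enhancer phase).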

Assay [6] deals with Thyrotropin receptor (Homo sapiens) (UniProt P16473). Nature of the assay: qHTS Assay for Antagonists of the Thyroid Stimulating Hormone Receptor (AID 488980). Also: 0% is about no effect. To be noted: TSHR-expressing cells, cAMP antagonist read-out; series mostly up to 57.5 µM. The method in brief:
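Inhibition of cAMP raised by EC80 TSH (4 nM final) was read by HTRF, with lysate cAMP competing against cAMP-d2 for cryptate antibody after 30 min at room temperature. The cells were transfected HEK293 held in phosphodiesterase inhibitor RO 20-1724 at 70 uM.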

For assay [7], the target named is Thyrotropin-releasing hormone receptor (Homo sapiens) (UniProt P34981). As to the kind of experiment: qHTS for Small Molecule Agonists and Allosteric Enhancers of Human TRH Receptor: Validation Screen for Agonists (AID 493127;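 active = calcium activation more than 3 SD above the typical response in the agonist read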; also: 0% is about no effect). The settings on record: TRH receptor agonist cell assay; at 2 µM; active compounds read high. Summed up: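 TRHR cells loaded with fluo-8 calcium dye; FDSS kinetic fluorescence (Ex 480/Em 530) read at 1 s/cycle after 23 nL compound addition. Agonist-mode calcium response recorded before the 10 nM TRH (EC20) addition.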

Assay [8] is described as follows: Validation screen for small molecules that induce DNA re-replication in SW480 colon adenocarcinoma cells (AID 504364). Also: 0% is about no effect. To be noted: DNA re-replication phenotype (high-content imaging); series mostly up to 46.1 µM. The method in brief:
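SW480 cells (250/well) exposed 48 h at 37 C, 5% CO2, then Hoechst-stained 40 min. Nuclear DNA content imaged by fluorescence scanning (405 nm excitation, 500-530 nm emission); re-replication scored as increased nuclei with elevated intensity.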

The target of assay [9] is Glutathione peroxidase 1 (Homo sapiens) (UniProt P07203). Nature of the assay: Primary qHTS Assay for Inhibitors of Recombinant Selenoprotein Glutathione Peroxidase 1 (GPX1) (AID 1845191). Also: % is scaled to controls: 0 for no effect and ±100 for the full control effect; nearly all actives have a fitted effect of over 65% in size. To be noted: recombinant GPX1, GR-coupled NADPH fluorescence, 15 min; series mostly up to 48.8 µM. Summed up: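 10 nM GPX1 + cpd, 30 min RT; start w/ 1 mM GSH, 0.5 mM cumene hydroperoxide, 0.5 mM NADPH, 100 nM GR, 0.01% BSA; buffer 50 mM Tris-HCl pH 7.5, 2 mM EDTA, 150 mM NaCl; Fl 340/450, 0 & 15 min.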

Assay [10] is described as follows: Validation screen for small molecules that induce DNA re-replication in MCF 10A normal breast cells (AID 463097). Also: nearly all actives have a fitted effect of over 60% in size. Also: potency is read from the fitted curve at half-maximal effect. To be noted: MCF 10A cells, DNA re-replication phenotype imaging; series mostly up to 46.1 µM. Summed up:
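Read-out is Hoechst total nuclear intensity by fluorescence scanning imager, flagging increased high-DNA-content nuclei. Compounds were incubated with MCF 10A cells for 48 hr (37 C, 5% CO2) before 40 min staining.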

Structures are written as SMILES. A number with no mark means an inactive call. Results filed as inconclusive are left out. The source made the active and inactive calls. Unless noted, calls follow the shape of the dose curve; as a rule, active = well fitted curve in the direction sought with a large enough effect; inconclusive = small, poorly fitted or top-dose-only effect, or another doubt; inactive = no such curve, though single readings can be large; an effect the other way counts as inactive or inconclusive.

Thyrotropin-releasing hormone receptor (Homo sapiens), sequence (P34981 whole entry, looked up): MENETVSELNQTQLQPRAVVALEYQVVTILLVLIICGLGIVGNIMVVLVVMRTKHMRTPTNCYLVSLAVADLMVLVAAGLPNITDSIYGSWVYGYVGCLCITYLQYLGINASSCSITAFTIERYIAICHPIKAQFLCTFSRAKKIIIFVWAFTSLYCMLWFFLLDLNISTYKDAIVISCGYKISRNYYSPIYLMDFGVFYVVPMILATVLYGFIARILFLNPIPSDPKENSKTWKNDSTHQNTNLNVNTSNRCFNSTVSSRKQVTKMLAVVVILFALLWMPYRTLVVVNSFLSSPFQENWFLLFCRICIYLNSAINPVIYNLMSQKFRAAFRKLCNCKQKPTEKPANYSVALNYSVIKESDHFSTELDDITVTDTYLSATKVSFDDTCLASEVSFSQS
M-phase phosphoprotein 8 (Homo sapiens), sequence (Q99549 whole entry, looked up): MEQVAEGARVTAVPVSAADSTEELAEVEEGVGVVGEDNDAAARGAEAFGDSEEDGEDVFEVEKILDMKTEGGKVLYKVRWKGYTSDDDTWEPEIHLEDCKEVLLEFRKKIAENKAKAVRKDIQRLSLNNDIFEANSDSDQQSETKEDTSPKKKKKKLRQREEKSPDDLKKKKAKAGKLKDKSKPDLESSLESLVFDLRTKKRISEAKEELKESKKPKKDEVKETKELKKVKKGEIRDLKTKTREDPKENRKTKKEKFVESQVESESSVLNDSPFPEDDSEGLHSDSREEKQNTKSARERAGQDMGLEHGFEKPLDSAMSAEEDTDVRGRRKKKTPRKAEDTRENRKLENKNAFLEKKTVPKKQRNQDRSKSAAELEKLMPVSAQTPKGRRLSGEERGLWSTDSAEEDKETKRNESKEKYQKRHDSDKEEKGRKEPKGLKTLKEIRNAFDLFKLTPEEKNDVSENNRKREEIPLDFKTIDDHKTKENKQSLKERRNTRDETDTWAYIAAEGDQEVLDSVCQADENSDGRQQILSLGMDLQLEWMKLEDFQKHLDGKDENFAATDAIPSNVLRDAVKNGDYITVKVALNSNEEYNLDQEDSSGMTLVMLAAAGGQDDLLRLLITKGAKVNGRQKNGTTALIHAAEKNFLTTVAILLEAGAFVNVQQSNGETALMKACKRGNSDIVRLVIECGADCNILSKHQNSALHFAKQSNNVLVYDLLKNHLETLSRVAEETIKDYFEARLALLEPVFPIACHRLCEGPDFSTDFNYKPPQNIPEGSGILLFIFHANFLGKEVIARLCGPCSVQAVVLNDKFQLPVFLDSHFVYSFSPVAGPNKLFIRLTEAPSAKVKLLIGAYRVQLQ
Thyrotropin receptor (Homo sapiens), sequence (P16473 whole entry, looked up): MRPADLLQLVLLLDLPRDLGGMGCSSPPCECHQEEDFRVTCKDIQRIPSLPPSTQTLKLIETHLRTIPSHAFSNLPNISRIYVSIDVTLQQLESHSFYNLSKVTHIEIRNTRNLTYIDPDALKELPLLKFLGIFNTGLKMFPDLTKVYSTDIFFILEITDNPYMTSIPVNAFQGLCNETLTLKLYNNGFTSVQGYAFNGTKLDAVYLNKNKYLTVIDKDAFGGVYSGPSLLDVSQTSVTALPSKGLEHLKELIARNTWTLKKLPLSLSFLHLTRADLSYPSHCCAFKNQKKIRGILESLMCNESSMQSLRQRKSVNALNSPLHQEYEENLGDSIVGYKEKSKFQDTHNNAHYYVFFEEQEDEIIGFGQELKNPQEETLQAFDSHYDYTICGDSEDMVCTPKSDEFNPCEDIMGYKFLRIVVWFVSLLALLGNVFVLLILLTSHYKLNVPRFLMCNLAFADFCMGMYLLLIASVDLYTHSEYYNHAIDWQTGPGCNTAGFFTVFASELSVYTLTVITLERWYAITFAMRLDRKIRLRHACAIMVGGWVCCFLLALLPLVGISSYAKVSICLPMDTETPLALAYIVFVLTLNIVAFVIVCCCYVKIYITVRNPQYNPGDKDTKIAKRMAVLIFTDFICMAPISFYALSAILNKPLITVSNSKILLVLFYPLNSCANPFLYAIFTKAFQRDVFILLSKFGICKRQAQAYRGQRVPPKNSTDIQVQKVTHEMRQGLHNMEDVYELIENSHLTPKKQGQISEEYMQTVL
DNA repair nuclease/redox regulator APEX1 (Homo sapiens), sequence (P27695 whole entry, looked up): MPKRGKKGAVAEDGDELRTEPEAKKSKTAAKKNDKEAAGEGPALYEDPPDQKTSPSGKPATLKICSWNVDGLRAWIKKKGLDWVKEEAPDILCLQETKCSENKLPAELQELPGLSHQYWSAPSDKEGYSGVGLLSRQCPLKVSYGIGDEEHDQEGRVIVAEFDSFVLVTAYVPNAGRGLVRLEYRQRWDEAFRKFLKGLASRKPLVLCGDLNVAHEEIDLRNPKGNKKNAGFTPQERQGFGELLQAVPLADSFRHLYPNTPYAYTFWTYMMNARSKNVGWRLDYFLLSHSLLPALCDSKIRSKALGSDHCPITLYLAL
Transient receptor potential cation channel subfamily V member 1 (Homo sapiens), sequence (Q8NER1 whole entry, looked up): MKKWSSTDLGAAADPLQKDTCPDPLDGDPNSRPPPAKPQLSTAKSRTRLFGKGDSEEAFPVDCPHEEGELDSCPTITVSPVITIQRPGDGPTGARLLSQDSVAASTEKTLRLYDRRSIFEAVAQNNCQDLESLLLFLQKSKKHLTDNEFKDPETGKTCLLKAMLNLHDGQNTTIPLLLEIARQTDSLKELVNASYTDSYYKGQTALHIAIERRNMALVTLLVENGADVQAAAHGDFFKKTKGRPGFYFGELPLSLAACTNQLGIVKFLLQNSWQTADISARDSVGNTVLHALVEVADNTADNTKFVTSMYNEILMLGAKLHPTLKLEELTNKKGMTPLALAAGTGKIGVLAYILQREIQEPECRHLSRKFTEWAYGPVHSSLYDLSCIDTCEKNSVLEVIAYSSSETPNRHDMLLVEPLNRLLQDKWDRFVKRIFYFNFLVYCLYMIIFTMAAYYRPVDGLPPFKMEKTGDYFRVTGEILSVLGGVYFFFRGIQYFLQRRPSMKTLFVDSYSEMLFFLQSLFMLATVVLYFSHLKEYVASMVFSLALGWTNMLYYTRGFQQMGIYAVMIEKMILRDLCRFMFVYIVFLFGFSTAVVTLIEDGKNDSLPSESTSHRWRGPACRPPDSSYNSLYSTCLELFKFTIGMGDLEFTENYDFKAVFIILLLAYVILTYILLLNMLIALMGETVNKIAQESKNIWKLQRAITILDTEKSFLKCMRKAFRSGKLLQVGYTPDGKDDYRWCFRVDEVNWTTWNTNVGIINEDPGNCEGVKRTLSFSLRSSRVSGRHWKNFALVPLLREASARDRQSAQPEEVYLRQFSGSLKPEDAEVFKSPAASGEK
Glutathione peroxidase 1 (Homo sapiens), sequence (P07203 whole entry, looked up): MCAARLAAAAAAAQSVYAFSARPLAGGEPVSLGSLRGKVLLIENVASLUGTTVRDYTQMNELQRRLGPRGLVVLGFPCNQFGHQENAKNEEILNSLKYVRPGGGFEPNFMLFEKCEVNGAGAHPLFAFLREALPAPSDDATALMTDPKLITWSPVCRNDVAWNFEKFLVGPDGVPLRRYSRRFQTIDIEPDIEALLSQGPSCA

Turning to `CCCN(CCC)C(=O)Cc1c(-c2ccc(Cl)cc2)nc2c(Cl)cc(Cl)cn12`, the Potency result in assay [1], in assay [3] and in assay [4] was “inactive” in each case. Also, the outcome in assay [2], in assay [5], in [6] and in [8] was inactive. Further, the activation in assay [7] is -11.1%.
As for `C/C1=C/C[C@@H](/C(C)=C/c2csc(C)n2)OC(=O)C[C@H](O)C(C)(C)C(=O)[C@H](C)[C@@H](O)[C@@H](C)CCC1`, the Potency result in [9] is “inactive”.
`CCNC(=O)[C@H]1O[C@@H](n2cnc3c(N)ncnc32)[C@H](O)[C@H]1O`: the Potency result in [1], in [3], in assay [10] and in assay [4] was “inactive” throughout. The compound was called inactive in [2], in [5], in [6] and in [8]. In addition, in assay [7], the activation was 0%.
In the case of `CCCC[N+]1(C)C2CC(OC(=O)C(CO)c3ccccc3)CC1C1OC12` (stereo not given), the Potency entry in [1], in assay [3], in [10] and in assay [4] was “inactive” each time. Besides, the compound was called inactive in assay [2], in [5], in assay [6] and in assay [8]. For the same compound, the activation in [7] is -0.438%.
In the case of `CCN1C[C@]2(C)CC[C@H](O)[C@@]34[C@@H]5C[C@@H]6[C@@H](OC)C[C@@](O)(C5[C@H]6O)[C@@H](C[C@@H]23)[C@@H]14`, the Potency result in assay [1], in [3], in assay [10] and in assay [4] was “inactive” in each case. Besides, the compound was called inactive in [2], in [5], in assay [6] and in [8]. Further, the activation in assay [7] was 0.875%.
Consider `CCCCN1C2CCC1CC(OC(c1ccc(F)cc1)c1ccc(F)cc1)C2` (stereo not given), for which the Potency result in assay [1] and in assay [4] was “inactive” each time. Besides, the call in [2], in [6] and in assay [8] was inactive. For the same compound, the Potency in assay [3] is 10 µM (active); in [10] it was 20 µM (active). In addition, the activation in [7] was 8.5%.
Regarding `CCCN1CCC[C@@H](c2cccc(C#N)c2)C1`, the Potency entry in [1], in assay [3], in [10] and in [4] was “inactive” throughout. In addition, the call in assay [2], in assay [5], in [6] and in [8] was inactive. Moreover, the activation in assay [7] was 1.31%.
`CC12CCC3C(CCC4=C(O)C(=O)CCC43C)C1CCC2=O` (stereo not given): the Potency result in assay [1], in assay [3], in assay [10] and in assay [4] was “inactive” in each case. Moreover, the result in assay [2], in assay [5] and in assay [8] was inactive.
For the compound `NC(Cn1ccc(=O)[nH]c1=O)C(=O)O` (stereo not given), the Potency entry in assay [1], in assay [3], in assay [10] and in [4] was “inactive” in each case. In addition, the compound was classed as inactive in [2], in assay [5], in [6] and in [8]. The activation in assay [7] was 0.375%.
Consider `CC1Cc2cc3c(cc2C(c2ccc(N)cc2)=NN1)OCO3` (stereo not given), for which the Potency entry in [1], in [3] and in [10] was “inactive” in each case. Besides, the compound was classed as inactive in assay [2], in assay [5], in assay [6] and in [8]. For the same compound, the Potency in assay [4] is 56.2 µM (active). Also, the activation in [7] is 0.188%.
As for `COc1ccc2c3c1O[C@H]1C(=O)CC[C@@]4(O)C(C2)N(CC2CC2)CCC314` (stereo not given in full), the Potency entry in assay [1], in assay [3], in assay [10] and in assay [4] was “inactive” in each case. The compound was called inactive in assay [2], in assay [5], in assay [6] and in [8]. The activation in assay [7] was 2.19%.
Regarding `CCCN1CCC[C@@H]2Cc3n[nH]cc3C[C@H]21`, the Potency entry in assay [1], in assay [3], in assay [10] and in assay [4] was “inactive” throughout. Further, the outcome in [2], in [5], in assay [6] and in [8] was inactive. Also, the activation in assay [7] was 1.12%.
Take `COC(=O)C(N)CCCN=C(N)N[N+](=O)[O-]` (stereo not given): the Potency entry in [1], in assay [3], in [10] and in assay [4] was “inactive” each time. The compound was called inactive in assay [2], in assay [5], in assay [6] and in assay [8]. Moreover, in assay [7], the activation was 1.06%.
For `C[C@H]1OC[C@@H](C[N+](C)(C)C)O1`, the Potency result in assay [1], in assay [3], in [10] and in assay [4] was “inactive” each time. The compound was called inactive in [2], in assay [5], in [6] and in assay [8]. Moreover, in assay [7], the activation was 24.3%.
As to `CN1CCC23CCCC[C@H]2C1Cc1ccc(O)cc13` (stereo not given in full), the Potency entry in assay [1], in assay [3], in assay [10] and in assay [4] was “inactive” throughout. Moreover, the result in [2], in [5], in assay [6] and in [8] was inactive. In addition, the activation in [7] is 0.625%.
Regarding `C[C@H]1C2Cc3ccc(O)cc3[C@]1(C)CCN2CC1CC1`, the Potency entry in assay [1], in assay [3], in [10] and in [4] was “inactive” throughout. The compound was classed as inactive in assay [2], in assay [5], in assay [6] and in assay [8]. For the same compound, the activation in assay [7] is 1.81%.
Turning to `NNCc1cccc(O)c1`, the Potency entry in [1], in assay [3], in assay [10] and in [4] was “inactive” in each case. The call in assay [2], in assay [5], in assay [6] and in assay [8] was inactive. The activation in [7] is 0.875%.
Consider `COc1ccc2c(c1O)-c1cccc3c1C(C2)N(C)CC3` (stereo not given), for which the Potency result in assay [1], in [3] and in assay [10] was “inactive” throughout. Also, the compound was called inactive in [2], in assay [5], in assay [6] and in assay [8]. Besides, the Potency in assay [4] was 44.7 µM (active). For the same compound, the activation in assay [7] was 1.19%.
For `CCCN1CCCC(c2cccc(O)c2)C1` (stereo not given), the Potency entry in [1], in [3], in [10] and in assay [4] was “inactive” throughout. Moreover, the compound was classed as inactive in assay [2], in assay [5], in [6] and in assay [8]. Moreover, the activation in assay [7] was -4.62%.
`COc1cc(C[C@@H](C)N)c(OC)cc1I`: the Potency entry in [1], in assay [3], in assay [10] and in [4] was “inactive” throughout. Besides, the result in assay [2], in [5], in [6] and in assay [8] was inactive. In addition, the activation in assay [7] is 0.562%.
With `CCN(CC)C(=O)N[C@@H]1C[C@@H]2c3cccc4[nH]cc(c34)C[C@H]2N(C)C1`, the Potency entry in assay [1], in assay [3] and in [10] was “inactive” in each case. The compound was called inactive in [2], in assay [5], in assay [6] and in assay [8]. In assay [7], the activation is -2.62%.
For `CC(C)(O)C1C2OC(=O)C1[C@]1(O)C[C@H]3O[C@]34C(=O)O[C@H]2[C@]14C` (stereo not given in full) (tested in a mixture with another compound), the Potency entry in assay [1], in [3], in [10] and in assay [4] was “inactive” throughout. Moreover, the compound was called inactive in assay [2], in assay [5], in assay [6] and in assay [8]. Besides, the activation in [7] was 0.625%.
